PubChem BioAssay
Values joined by “and” are separate entries in the source; they are usually repeats but may differ in a detail not shown here. Identical values can stand only once. Records with an inconclusive call do not appear. Active and inactive are the calls of the source.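 The calls were made as follows, unless noted: active = normalized viability below 100% at a tested concentration; inactive = the rest.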

Assays:
[1] = growth inhibition of DIPG glioma cells, dose response, cell-based, SU-DIPG-XVII, MIPE5.0, CellTiter-Glo, qHTS (AID 1347060; cut-off not given, nearly all actives have AC50 up to about 26 µM;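 also: cells exposed to compound for 48 hours before viability readout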); conditions: SU-DIPG-XVII viability, CellTiter-Glo ATP luminescence
[2] = growth inhibition of DIPG glioma cells, dose response, cell-based, JHH-DIPG-1, MIPE4.0, CellTiter-Glo, qHTS (AID 1347062; cut-off not given, nearly all actives have AC50 up to about 27 µM;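 as to AC50: cells exposed to compound for two days before readout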); conditions: JHH-DIPG-1 viability, CellTiter-Glo ATP luminescence
[3] = growth inhibition of DIPG glioma cells, dose response, cell-based, SU-DIPG-IV, MIPE4.0, CellTiter-Glo, qHTS (AID 1347063; cut-off not given, nearly all actives have AC50 up to about 30 µM;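 also: compound exposure lasted 48 hours before the viability readout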); conditions: SU-DIPG-IV viability, CellTiter-Glo ATP luminescence
[4] = growth inhibition of DIPG glioma cells, dose response, cell-based, SU-DIPG-XIII, MIPE5.0, CellTiter-Glo, qHTS (AID 1347064; cut-off not given, nearly all actives have AC50 up to about 23 µM;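 as to AC50: cells exposed to compound for 48 hours before the viability read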); conditions: SU-DIPG-XIII viability, CellTiter-Glo ATP luminescence
[5] = SU-DIPG-XXV glioma cell viability, MIPE5.0 library, qHTS (AID 1347068; cut-off not given, nearly all actives have IC50 up to about 30 µM;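 as to IC50: cells exposed to compound for 48 hours before viability readout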)
[6] = sensitizers of A549 cells to miR-34 induction, primary screen, imaging, A549 dox-inducible miR-34, nuclei and caspase counts (AID 1347080;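 active = compounds whose cell count with miR-34 switched on is under 0.7 times the count with it off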); conditions: A549 miR-34 inducible, Hoechst nuclei count, 48 h
[7] = survival rescue of mitochondrial mutant cells in low glucose, primary screen, MELAS cybrids, Rieske KO mouse fibroblasts, CellTiter-Glo (AID 1508586;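 active = mean z-score across replicates of 1.96 or higher in either the MELAS or the Rieske mutant cell line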;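 also: z relative to plate mean and SD of compound and empty wells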)
[8] = viability loss in pontine glioma line – cell-based, SU-DIPG-XXV, MIPE5.0, CellTiter-Glo, qHTS, dose response (AID 1347065; cut-off not given, nearly all actives have AC50 up to about 26 µM;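 also: cells exposed to compound for 48 hours before ATP readout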); conditions: CellTiter-Glo ATP luminescence
[9] = SU-DIPG-VI glioma cell viability, MIPE4.0 library, CellTiter-Glo luminescence, qHTS (AID 1347066; cut-off not given, nearly all actives have AC50 up to about 30 µM;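 also: cells exposed to compound for 48 hours before readout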); conditions: CellTiter-Glo ATP luminescence
[10] = JHH-DIPG-1 glioma cell viability, MIPE5.0 library, CellTiter-Glo luminescence, qHTS (AID 1347067; cut-off not given, nearly all actives have AC50 up to about 26 µM;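 also: cells exposed to compound for 48 hours before readout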); conditions: JHH-DIPG-1 glioma viability, CellTiter-Glo ATP luminescence
[11] = modifiers of HSF1 nuclear foci, imaging, Selleck Cancer Library (AID 1347162; in the data active = plate-normalised HSF1 focus index below about 0.46); conditions: human cells, at 10 µM; SSMD: measured here: HSF1 foci SSMD mean; cell count: measured here: cell number; plate-normalised HSF1 focus index: stronger effect = lower value
[12] = ovarian cancer cell viability with rucaparib, profiling panel, oncology-focused library, rucaparib conditional (AID 1508598); conditions: patient-derived ovarian cancer cells, CellTiter-Glo viability, 144 h, stronger effect = lower value
[13] = stronger effect = lower value, cell number ratio, induced over uninduced
[14] = measured here: relative caspase fold change +Dox/-Dox
[15] = measured here: total cells with miR-34 induction, stronger effect = lower value
[16] = measured here: total cells without miR-34 induction
[17] = MELAS cybrid survival, CellTiter-Glo 48 h, stronger effect = higher value
[18] = Rieske KO mouse fibroblast survival, CellTiter-Glo 72 h

CC1(C)Cc2c(-c3ccccc3)c(-c3ccc(Cl)cc3)c(CC(=O)O)n2C1
AC50 [1]: 26.3 µM (active) | outcome [2]: inactive | AC50 [3]: 18.7 µM (active) | outcome [4]: inactive | outcome [5]: inactive | fold change [6, 13]: 0.932 (inactive) | fold change [6, 14]: 1.58 | cell count [6, 15]: 5140 | cell count [6, 16]: 5520 | z-score [7, 17]: -0.384 (inactive) | z-score [7, 18]: 1.11

Cc1[nH]c(/C=C2\C(=O)Nc3ccc(S(=O)(=O)N(C)c4cccc(Cl)c4)cc32)c(C)c1C(=O)N1CCN(C)CC1
AC50 [1]: 9.34 µM (active) | AC50 [2]: 20.9 µM (active) | AC50 [3]: 23.5 µM (active) | AC50 [4]: 7.42 µM (active) | AC50 [8]: 7.42 µM (active) | AC50 [9]: 11.8 µM (active) | AC50 [10]: 8.33 µM (active) | SSMD [11]: 1.63 | cell count [11]: 7040 | plate-normalised HSF1 focus index [11]: 1.1 (inactive)

COc1ccc(S(=O)(=O)N(C(C)=O)c2ccccc2/C=C/c2cc[n+]([O-])cc2)cc1
AC50 [1]: 1.48 µM (active) | AC50 [2]: 0.935 µM (active) | AC50 [3]: 0.372 µM (active) | AC50 [4]: 2.63 µM (active) | AC50 [8]: 1.18 µM (active) | AC50 [10]: 1.86 µM (active)

COc1ccc(-c2oc3c(CC=C(C)C)c(O)cc(O)c3c(=O)c2O)cc1
AC50 [1]: 20.9 µM (active) | outcome [2]: inactive | outcome [3]: inactive | AC50 [4]: 16.6 µM (active) | AC50 [8]: 18.6 µM (active) | outcome [5]: inactive

COc1cc2c(Nc3ccc(Cl)c(Cl)c3F)ncnc2cc1OCC1C[C@@H]2CN(C)C[C@@H]2C1 (stereo partly specified)
AC50 [1]: 5.25 µM (active) | AC50 [2]: 18.7 µM (active) | AC50 [3]: 6.62 µM (active) | AC50 [4]: 8.33 µM (active) | AC50 [8]: 7.42 µM (active) and 8.33 µM (active) | AC50 [10]: 4.68 µM (active) and 2.35 µM (active) | IC50 [5]: 18.6 µM (active) and 16.6 µM (active)

COc1cc2nccc(Oc3ccc(NC(=O)NC4CC4)c(Cl)c3)c2cc1C(N)=O
AC50 [1]: 2.09 µM (active) | AC50 [2]: 2.35 µM (active) | AC50 [3]: 4.69 µM (active) | AC50 [4]: 4.68 µM (active) | AC50 [8]: 2.35 µM (active) | fold change [6, 13]: 0.924 (inactive) | fold change [6, 14]: 1.21 | cell count [6, 15]: 5580 | cell count [6, 16]: 6040 | SSMD [11]: 2.76 | cell count [11]: 6600 | plate-normalised HSF1 focus index [11]: 1.14 (inactive) | z-score [7, 17]: -0.303 (inactive) | z-score [7, 18]: 0.105 | viability ([12]; at 0.000305 µM, OCI-C5x cells, with rucaparib 10 µM, 100% = cells with rucaparib alone): 125% (inactive) | viability ([12]; at 0.000305 µM, OCI-C5x cells, without rucaparib): 110% (inactive) | viability ([12]; at 0.000305 µM, OCI-P5x cells, with rucaparib 20 µM, 100% = cells with rucaparib alone): 111% (inactive) | viability ([12]; at 0.000305 µM, OCI-P5x cells, without rucaparib): 105% (inactive) | viability ([12]; at 0.00122 µM, OCI-C5x cells, with rucaparib 10 µM, 100% = cells with rucaparib alone): 100% (inactive) | viability ([12]; at 0.00122 µM, OCI-C5x cells, without rucaparib): 110% (inactive) | viability ([12]; at 0.00122 µM, OCI-P5x cells, with rucaparib 20 µM, 100% = cells with rucaparib alone): 112% (inactive) | viability ([12]; at 0.00122 µM, OCI-P5x cells, without rucaparib): 114% (inactive) | viability ([12]; at 0.00488 µM, OCI-C5x cells, with rucaparib 10 µM, 100% = cells with rucaparib alone): 108% (inactive) | viability ([12]; at 0.00488 µM, OCI-C5x cells, without rucaparib): 103% (inactive) | viability ([12]; at 0.00488 µM, OCI-P5x cells, with rucaparib 20 µM, 100% = cells with rucaparib alone): 110% (inactive) | viability ([12]; at 0.00488 µM, OCI-P5x cells, without rucaparib): 112% (inactive) | viability ([12]; at 0.0195 µM, OCI-C5x cells, with rucaparib 10 µM, 100% = cells with rucaparib alone): 103% (inactive) | viability ([12]; at 0.0195 µM, OCI-C5x cells, without rucaparib): 113% (inactive) | viability ([12]; at 0.0195 µM, OCI-P5x cells, with rucaparib 20 µM, 100% = cells with rucaparib alone): 117% (inactive) | viability ([12]; at 0.0195 µM, OCI-P5x cells, without rucaparib): 114% (inactive) | viability ([12]; at 0.0781 µM, OCI-C5x cells, with rucaparib 10 µM, 100% = cells with rucaparib alone): 103% (inactive) | viability ([12]; at 0.0781 µM, OCI-C5x cells, without rucaparib): 112% (inactive) | viability ([12]; at 0.0781 µM, OCI-P5x cells, with rucaparib 20 µM, 100% = cells with rucaparib alone): 111% (inactive) | viability ([12]; at 0.0781 µM, OCI-P5x cells, without rucaparib): 111% (inactive) | viability ([12]; at 0.313 µM, OCI-C5x cells, with rucaparib 10 µM, 100% = cells with rucaparib alone): 108% (inactive) | viability ([12]; at 0.313 µM, OCI-C5x cells, without rucaparib): 110% (inactive) | viability ([12]; at 0.313 µM, OCI-P5x cells, with rucaparib 20 µM, 100% = cells with rucaparib alone): 108% (inactive) | viability ([12]; at 0.313 µM, OCI-P5x cells, without rucaparib): 110% (inactive) | viability ([12]; at 1.25 µM, OCI-C5x cells, with rucaparib 10 µM, 100% = cells with rucaparib alone): 126% (inactive) | viability ([12]; at 1.25 µM, OCI-C5x cells, without rucaparib): 111% (inactive) | viability ([12]; at 1.25 µM, OCI-P5x cells, with rucaparib 20 µM, 100% = cells with rucaparib alone): 119% (inactive) | viability ([12]; at 1.25 µM, OCI-P5x cells, without rucaparib): 112% (inactive) | viability ([12]; at 5 µM, OCI-C5x cells, with rucaparib 10 µM, 100% = cells with rucaparib alone): 142% (inactive) | viability ([12]; at 5 µM, OCI-C5x cells, without rucaparib): 111% (inactive) | viability ([12]; at 5 µM, OCI-P5x cells, with rucaparib 20 µM, 100% = cells with rucaparib alone): 91.4% (active) | viability ([12]; at 5 µM, OCI-P5x cells, without rucaparib): 88.9% (active)
